From PubChem BioAssay AID1209 (Sanford-Burnham Center for Chemical Genomics, 2008) come the findings set out here.

Hit rate of the full screen: of about 190,000 compounds, about 810 (0.43%) were called active. This excerpt belongs to a sample that is enriched for actives. A number with no mark means an inactive call. Rule as the data show it: active = inhibition above about 50%; inactive = the rest.

The test deals with Mannose-6-phosphate isomerase (Homo sapiens) (UniProt P34949). Kind of test: MPI enzyme activity inhibition – biochemical, fluorescence intensity, coupled assay, primary screen (AID 1209).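 Also: plate controls were DMSO vehicle for no effect and wells lacking substrate for full effect.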 As to conditions: purified PMI enzyme, at 20 µM, active compounds read high.
Mannose-6-phosphate isomerase (Homo sapiens), sequence (P34949 whole entry, looked up): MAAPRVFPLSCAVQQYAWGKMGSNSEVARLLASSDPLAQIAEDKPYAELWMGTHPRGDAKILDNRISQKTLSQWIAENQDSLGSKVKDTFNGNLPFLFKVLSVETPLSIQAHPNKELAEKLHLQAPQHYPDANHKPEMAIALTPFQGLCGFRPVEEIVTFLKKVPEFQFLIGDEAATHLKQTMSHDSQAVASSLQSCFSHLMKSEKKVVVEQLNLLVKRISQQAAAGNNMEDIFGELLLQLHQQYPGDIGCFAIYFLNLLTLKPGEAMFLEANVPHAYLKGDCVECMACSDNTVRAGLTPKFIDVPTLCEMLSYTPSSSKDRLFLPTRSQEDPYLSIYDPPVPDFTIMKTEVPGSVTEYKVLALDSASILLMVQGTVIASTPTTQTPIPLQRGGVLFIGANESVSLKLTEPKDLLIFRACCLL
Usually inhibition stands for the relative decrease from the control value, in per cent. `CCCOc1ccc(C(=O)CCN2CCN(C(=O)OCC)CC2)cc1`: the inhibition is -7.1%.
As for `NC(=O)c1cc2cc(Cc3ccccc3Cl)ccc2oc1=O`, the inhibition was -1.2%.
For `CCOC(=O)C1CCN(Cc2ccc(O)c3ncccc23)CC1`, the inhibition was 67% (active).
Regarding `CCOC(=O)c1ccc(NC(=O)CCC2COc3ccccc3O2)cc1` (configuration not stated), the inhibition was 14.5%.
Take `CCCCNC(=S)NNC(=O)c1csc(C)c1CC`: the inhibition is -8.1%.
In the case of `CC1(C)C(=O)OC(c2cccn2-c2ccc([N+](=O)[O-])cc2)C(C)(C)C1=O` (configuration not stated) it was 67.5% (active).
In the case of `N#CC(c1ccc(F)cc1)c1ccc(C(=O)c2ccc(F)cc2)cc1` (configuration not stated), the inhibition was 5.1%.
On to `COc1ccc([C@@H]2C[C@H]3CN(c4ccccc4)C(=O)[C@]34CCCN24)c(OC)c1OC`, for which the inhibition is -8.3%.
Regarding `COc1cccc(S(=O)(=O)N2CCOCC2)c1`, the inhibition is 1.2%.
Consider `CCOC(=O)c1sc(NC(=O)CSc2nnnn2-c2ccccc2)c(C(=O)OCC)c1C`, for which the inhibition was 14.3%.
In the case of `O=C(NC1CCCC1)c1sc(=S)n2c1[nH]c(=O)c1ccccc12` it was -4.7%.
As for `CCOc1ccccc1N1CSC2=C(C#N)C(c3c(OC)ccc4ccccc34)CC(=O)N2C1` (configuration not stated), the figure is 64.9% (active); as for `O=C(O)CNC(=O)CC1S/C(=N/N=C/c2ccccc2O)NC1=O` (configuration not stated), -8.1%; as for `COC(=O)c1c(NC(=O)/C=C/c2ccco2)sc2c1CCC2`, -2.8%.
Consider `Cc1noc(C)c1COc1ccc(C(=O)OCC(=O)NCc2ccccc2Cl)cc1`, for which the inhibition is 22.4%.
As to `CCOC(=O)c1sc(=S)n(-c2cccc(OC)c2)c1N`, the inhibition was 63.2% (active).
In the case of `N#CCCn1cc(/C=N/NC(N)=S)c(-c2ccc(-c3ccccc3)cc2)n1` it was 21.7%; in that of `CC(=O)Nc1ccc(S(=O)(=O)NNC(=O)COc2ccc(C)cc2)cc1`, 0.9%; in that of `CCOC(=O)N1CCN(CCC(=O)c2ccc(OC)cc2)CC1`, 0.1%.
As for `c1ccc(C2=Nn3c(nnc3-c3ccco3)SC2)cc1`, the figure is 75.6% (active).
In the case of `N#C/C(C(=O)N1CCCCC1)=C1/N=C(N)c2ccccc21` it was -1.3%; in that of `Cc1cc(C)n2nc(CCc3nc4nc(C)cc(C)n4n3)nc2n1`, -4.4%.
Consider `COc1ccccc1NS(=O)(=O)c1cccc(NC(=O)c2ccc3ccccc3n2)c1`, for which the inhibition is 17.4%.
On to `Cc1ccc(S(=O)(=O)NCC(=O)N(CC(=O)NC(C)(C)C)Cc2cccs2)cc1`, for which the inhibition was -16%.
As for `CCC(OC(=O)c1cccs1)C(=O)NC1CCCCC1` (configuration not stated), the figure is 3.4%.
Regarding `C/C(=N\NC(=O)COc1ccc(C#N)cc1)c1ccccc1OC(F)F`, the inhibition is 1%.
As for `CCOC(=O)C(C)n1cnc2c(nnn2-c2cccc(Cl)c2)c1=O` (configuration not stated), the figure is -9.6%.
In the case of `COc1ccc2cc(CN(CC3CCCO3)C(=O)Nc3ccccc3OC)c(=O)[nH]c2c1` (configuration not stated) it was 3.2%.
Take `COc1ccc(/C=N/NC(=O)c2ccccc2)cc1CN1CCN(c2ccc(F)cc2)CC1`: the inhibition was -6.3%.
As to `O=C(CCN1C(=O)C2CC=CCC2C1=O)N1CCN(c2ccccn2)CC1` (configuration not stated), the inhibition was -3.3%.
In the case of `CS(=O)(=O)c1ccc2nc(NC(=O)CCC(=O)c3cccs3)sc2c1` it was -8.5%; in that of `C/C(N)=C(/C#N)C(=O)CSc1nn(-c2ccc(Cl)cc2)c(=S)s1`, 5.6%; in that of `O=c1c(-c2ccc(O)cc2)coc2cc(OC3OC(CO)C(O)C(O)C3O)ccc12` (configuration not stated), -7.2%.
As for `C/C(=N\NC(=O)Cc1ccccc1)c1cccs1`, the figure is 9.1%; as for `Cc1ccccc1Cn1ccc(NC(=O)c2cnn3cccnc23)n1`, 10.4%.
On to `CCOC(=O)c1ccccc1NC(=O)COC(=O)c1ccc(C)c(S(=O)(=O)N2CCOCC2)c1`, for which the inhibition was 6.5%.
In the case of `Cn1c(SCC(=O)N2CCN(c3ccccc3)CC2)nnc1-c1ccco1` it was 4.2%; in that of `CC(=O)Nc1ccccc1C(=O)C(=O)Nc1ccc(C)c(F)c1`, 19.9%.
In the case of `CCOC(=O)c1sc(NC(=O)CSc2nnnn2-c2ccc(C)cc2)c(C(=O)OCC)c1C` it was 12.2%; in that of `CC(C)c1ccc(S(=O)(=O)/N=C2/C=CC(=O)c3ccccc32)cc1`, 34.5%; in that of `COc1ccc(-c2ccc(C(=S)N3CCN(C(C)=O)CC3)o2)cc1`, 62% (active).
For the compound `O=C(Nc1cc(S(=O)(=O)N2CCOCC2)ccc1N1CCCCC1)c1cc(-c2ccccn2)nc2ccccc12`, the inhibition is 52.8% (active).
In the case of `COc1ccc(C(=O)CNc2ccccc2CO)cc1` it was -10.5%.
Consider `COc1ccc(OCC(=O)O/N=C(\N)Cc2cccs2)cc1`, for which the inhibition is 3.7%.
As for `O=[N+]([O-])c1c(NCCCO)cc(Sc2ccc(Cl)cc2)c2nonc12`, the figure is 50.2% (active); as for `O=C(N1CCCCCC1)n1c(Cc2ccccc2)nc2ccccc21`, -0.4%.
As for `CN=c1scc(-c2cccs2)n1/N=C/c1ccccc1O`, the figure is 5.2%; as for `C[C@H]1CC[C@H]2C(=O)N3[C@H](c4cccc(N5CCCC5=O)c4)[C@@H](C)CC[C@H]3C(=O)N2[C@@H]1c1cccc(N2CCCC2=O)c1`, -17.4%.
Turning to `O=C(Nc1ccccc1NC(=O)NC1CCCCC1)NC1CCCCC1`, the inhibition was 6%.
In the case of `COc1ccc(OC)c(N=C2C(=O)Nc3ccccc32)c1` it was 16.4%; in that of `Cc1ccc(C)c(NC(=O)CSc2nnc(C)c(=O)n2N)c1`, -3%; in that of `CCOc1ccccc1-c1c2cc(O)c(=O)cc-2oc2cc(O)c(O)cc12`, 46.2%.
Regarding `CCOc1c(O)ccc(/C=C2\SC(=S)NC2=O)c1[N+](=O)[O-]`, the inhibition is 55.7% (active).
In the case of `O=C(Nc1nnc(COc2ccc(Cl)cc2)s1)c1ccco1` it was 62.4% (active).
In the case of `COc1ccc(C2c3c(oc4ccc(C)cc4c3=O)C(=O)N2c2cc(C)ccn2)cc1OC` (configuration not stated) it was 30.5%; in that of `C=CCN1C(=O)S/C(=C/c2ccc(Sc3nc4ccccc4[nH]3)o2)C1=O`, 44.5%; in that of `Cn1nnnc1SCc1ccc(C(=O)Nc2ccccc2F)cc1`, 9%.
For `O=C(O)c1ccc(/C=C/c2nc3sc4c(c3c(=O)[nH]2)CCC4)cc1`, the inhibition is -3.7%.
As to `Cc1ccc(OCc2n[nH]c(=S)n2N)cc1C`, the inhibition was 1.5%.
Regarding `Cc1ccc(C(=O)c2coc3c2C(=O)C(=O)c2ccccc2-3)cc1`, the inhibition was 72.9% (active).
In the case of `FC(F)Oc1ccc(NC(=S)NN2CCOCC2)cc1` it was -3.1%; in that of `CN(C)c1ccc(/C=C/C=N/Nc2nc(N3CCOCC3)nc(N3CCOCC3)n2)cc1`, 7.3%; in that of `CCCCNC(c1ccccc1)c1ccncc1` (configuration not stated), 6.1%.
As for `CC(C)C(=O)Nc1ccccc1C(=O)OCC(=O)c1ccc2c(c1)OCCO2`, the figure is 12.7%; as for `O=C(O)/C=C/c1ccc(O)c(O)c1`, 56.4% (active); as for `O=C(CSc1ncccn1)N1CCN(C(c2ccccc2)c2ccccc2)CC1`, 20.8%.
Take `O=C(Cc1c[nH]c2ccccc12)NC1(C(=O)NC2CCCCC2)CCCCC1`: the inhibition is -4%.
As for `Cc1noc(C)c1COC(=O)CNC(=O)c1ccc(Cl)cc1`, the figure is -4.1%.
For the compound `CCOc1ccc(-c2noc(CCC(N)=O)n2)cc1OCC`, the inhibition is -7.6%.
In the case of `c1cc(Nc2cccc3nccnc23)c2nccnc2c1` it was 28.5%; in that of `COC(=O)c1ccc2c(c1)C(C)(C)C(/C=C/c1ccc(OC)c(OC)c1OC)=[N+]2C`, 91.8% (active); in that of `Cc1c(Nc2nc(-c3ccc(Cl)cc3)cs2)c(=O)n(-c2ccccc2)n1C`, 20.6%.
As for `CCOc1ccc(NC(=S)Nc2ccc(OCC)cc2)cc1`, the figure is 7.6%.
In the case of `CCN(C(=S)Nc1ccc(Oc2ccccc2)cc1)c1ccccc1` it was 3.3%; in that of `Cc1ccc2cc(C(c3nnnn3C3CCCC3)N3CCOCC3)c(=O)[nH]c2c1C` (configuration not stated), -2.5%.
With `Cc1ccc(S(=O)(=O)/N=C2/C=C(Sc3ncn[nH]3)C(=O)c3ccccc32)c(C)c1`, the inhibition was 101% (active).
For `CCOC(=O)N1CCN(C(c2cccnc2)c2ccc3cccnc3c2O)CC1` (configuration not stated), the inhibition was 60.4% (active).
Regarding `Cc1nn(-c2ccccn2)c2c1C(=O)C(Br)CC2` (configuration not stated), the inhibition is 72% (active).
For `CCn1c(SCC(=O)Nc2cc(C)on2)nc2c(c1=O)SC(C)C2` (configuration not stated), the inhibition is 8.4%.
In the case of `Cc1ccc2cc(C=O)c(Cl)nc2c1` it was 37.4%.
For `Cc1ccc(N=c2sc(C)c(C)n2C)cc1`, the inhibition is -13%.
For `O=C(CSc1nnnn1-c1ccccc1)N1CCc2ccccc2C1`, the inhibition was 4%.
As for `CC1(C)CC(=S)Nc2ccccc2S1`, the figure is 41.8%.
`COc1cccc(NC(=O)c2ccc(-c3ccccc3[N+](=O)[O-])o2)c1`: the inhibition was -13.3%.
As for `Cc1ccc2nc3c(c(N)c2c1)CCN3c1ccccc1`, the inhibition is 0.5%.
In the case of `CCN(CC)c1ccc(NC(=O)c2ccccc2F)cc1S(=O)(=O)Nc1ccccc1OC` it was 15.4%; in that of `COc1ccc(C(=O)C2CCCN(C(=O)COc3ccc(C(C)=O)cc3)C2)cc1F` (configuration not stated), 57.4% (active).
In the case of `O=C(/C=C/c1ccc(Br)cc1)c1ccc(NC2=NCCCS2)cc1` it was 1.6%; in that of `S=c1[nH]c2ccc(Cl)cc2[nH]1`, 50.2% (active).
As to `O=C(Cn1nc(C(F)F)cc1C(F)F)N/N=C/c1ccc2c(c1)OCO2`, the inhibition was 92.9% (active).
With `Cc1cc2nc[nH]c2cc1[N+](=O)[O-]`, the inhibition is 4%.
Consider `Clc1ccc(C2=CC(c3ccco3)n3ncnc3N2)cc1` (configuration not stated), for which the inhibition was -12.4%.
Consider `Cc1cc(C)c2[nH]c(=O)c(CN(CC3CCCO3)C(=S)Nc3ccccc3)cc2c1` (configuration not stated), for which the inhibition is 28.3%.
For `O=C(O)c1cc(-c2ccccc2)n[nH]1`, the inhibition was -12%.
As for `CC(=O)Nc1ccc(NC(=S)Nc2ccc(F)cc2)cc1`, the figure is 3.2%.
In the case of `COc1ccccc1NS(=O)(=O)c1cc(NC(=O)C(C)C)ccc1N1CCCCC1`, the inhibition is 41.2%.
As for `CCOC(=O)c1ccc(CC(=O)c2ccc(O)c(O)c2O)o1`, the figure is 75% (active).
